# Source: PubChem BioAssay (NCATS)
# Results filed as inconclusive are left out. A call without a number means that no potency is given here. Active and inactive are the calls of the source. Calls come from the whole dose curve; as a rule, active = well fitted inhibition curve with a large enough effect; inconclusive = small, poorly fitted or top-dose-only effect; inactive = flat fitted curve, though single readings scatter.
# What was measured:
# Experiment in all cases: qHTS profiling for inhibitors of Plasmodium falciparum proliferation (AID 504749); note: nearly all actives have a fitted effect of over 60% in size
# Details in all cases: P. falciparum in erythrocytes, SYBR Green DNA, 72 h; series mostly up to 28.7 µM
# P93_24 = system: P93_24
# Summary of the method: (§1)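 Each compound contacts P. falciparum-infected red blood cells for 72 h at 37 C; lysis buffer (Tris, EDTA, saponin, Triton X, SYBR Green I) is added and fluorescence measured next morning; values normalized to controls.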
# P94_40 = system: P94_40
# Summary of the method: as §1
# PAD = system: PAD
# Summary of the method: as §1
# PC49 = system: PC49
# Summary of the method: as §1
# TAB109 = system: TAB109
# Summary of the method: as §1
# TAB165 = system: TAB165
# Summary of the method: as §1
# PC15 = system: PC15
# Summary of the method: as §1
# PC26 = system: PC26
# Summary of the method: as §1
# SC27B = system: SC27B
# Summary of the method: as §1
# TAB113 = system: TAB113
# Summary of the method: as §1
# Potency is the fitted concentration of half-maximal effect.
compound,measurement,setting,value
O=C(CN1CCN(Cc2ccc3c(c2)OCO3)CC1)N1c2ccccc2Sc2ccccc21,Potency,P93_24,8.91 µM (active)
same,Potency,P94_40,8.91 µM (active)
same,Potency,PAD,12.6 µM (active)
same,Potency,PC49,inactive
same,Potency,TAB109,3.55 µM (active)
same,Potency,TAB165,10 µM (active)
CCCCCN=C(N)N/N=C/c1c[nH]c2ccc(OC)cc12,Potency,P93_24,3.16 µM (active)
same,Potency,P94_40,2.82 µM (active)
same,Potency,PAD,6.31 µM (active)
same,Potency,PC15,5.62 µM (active)
same,Potency,PC26,12 µM (active)
same,Potency,SC27B,12.6 µM (active)
same,Potency,TAB109,4.47 µM (active)
same,Potency,TAB113,10 µM (active)
same,Potency,TAB165,3.55 µM (active)
CCN(CC)CCNc1ccc(CO)c2sc3ccccc3c(=O)c12,Potency,P93_24,0.891 µM (active)
same,Potency,P94_40,1.58 µM (active)
same,Potency,PAD,1 µM (active)
same,Potency,PC15,3.16 µM (active)
same,Potency,PC26,7.57 µM (active)
same,Potency,SC27B,1.12 µM (active)
same,Potency,TAB109,1.58 µM (active)
same,Potency,TAB113,1.12 µM (active)
same,Potency,TAB165,0.794 µM (active)
C=CCN1CCc2nc(N)sc2CC1,Potency,P94_40,inactive
same,Potency,PAD,inactive
same,Potency,PC15,inactive
same,Potency,PC26,inactive
same,Potency,PC49,inactive
same,Potency,SC27B,inactive
same,Potency,TAB109,inactive
same,Potency,TAB113,inactive
same,Potency,TAB165,inactive
CN(CCCN1c2ccccc2CCc2ccccc21)CC(=O)c1ccc(Cl)cc1,Potency,P93_24,11.2 µM (active)
same,Potency,P94_40,8.91 µM (active)
same,Potency,PAD,12.6 µM (active)
same,Potency,PC15,10 µM (active)
same,Potency,SC27B,10 µM (active)
same,Potency,TAB109,7.94 µM (active)
same,Potency,TAB113,10 µM (active)
same,Potency,TAB165,8.91 µM (active)
O=[N+]([O-])c1cccc(S(=O)(=O)NCCNS(=O)(=O)c2cccc([N+](=O)[O-])c2)c1,Potency,P93_24,inactive
same,Potency,P94_40,inactive
same,Potency,PC49,inactive
same,Potency,SC27B,inactive
same,Potency,TAB113,inactive
Oc1ccc(Cl)cc1Cc1cc(Cl)ccc1O,Potency,P93_24,inactive
same,Potency,PC49,inactive
same,Potency,TAB165,11.2 µM (active)
CCN(CC)CCOc1ccc2c(c1)C(=O)c1cc(OCCN(CC)CC)ccc1-2,Potency,P93_24,11.2 µM (active)
same,Potency,PC26,9.53 µM (active)
same,Potency,TAB109,5.01 µM (active)
same,Potency,TAB113,11.2 µM (active)
O=C(Oc1cccc2cccnc12)c1ccccc1,Potency,P93_24,inactive
same,Potency,P94_40,inactive
same,Potency,PAD,inactive
same,Potency,PC15,inactive
same,Potency,PC49,inactive
same,Potency,SC27B,inactive
same,Potency,TAB109,inactive
same,Potency,TAB113,inactive
same,Potency,TAB165,inactive
NC(=O)C1(N2CCCCC2)CCN(CCCC(=O)c2ccc(F)cc2)CC1,Potency,P94_40,inactive
same,Potency,PAD,inactive
same,Potency,PC15,inactive
same,Potency,PC26,inactive
same,Potency,PC49,inactive
same,Potency,SC27B,inactive
same,Potency,TAB165,inactive
NS(=O)(=O)c1ccc(Cl)c(S(N)(=O)=O)c1,Potency,PAD,inactive
same,Potency,PC15,inactive
same,Potency,PC26,inactive
same,Potency,PC49,inactive
same,Potency,SC27B,inactive
same,Potency,TAB109,inactive
same,Potency,TAB113,inactive
same,Potency,TAB165,inactive
CN(C)CCOC(c1ccc(Cl)cc1)c1ccccn1 (stereo not drawn),Potency,PAD,inactive
same,Potency,PC26,inactive
same,Potency,TAB113,inactive
NCc1ccccc1Sc1ccccc1CO,Potency,PC49,inactive
same,Potency,SC27B,inactive
same,Potency,TAB113,inactive
O=C(NC1CCN(CCc2c[nH]c3ccccc23)CC1)c1ccccc1,Potency,PAD,inactive
same,Potency,SC27B,inactive
same,Potency,TAB113,inactive
same,Potency,TAB165,inactive
CC(C)(Cc1c[nH]c2ccccc12)NCC(O)COc1ccccc1C#N (stereo not drawn),Potency,P94_40,11.2 µM (active)
same,Potency,PC26,inactive
same,Potency,PC49,inactive
same,Potency,TAB109,10 µM (active)
same,Potency,TAB165,12.6 µM (active)
O=C(O)CCc1nc2ccccc2[nH]1,Potency,PC15,inactive
same,Potency,PC49,0.01 µM (active)
same,Potency,TAB109,inactive
same,Potency,TAB165,7.94 µM (active)
Cc1ccc2c(Br)cc(Br)c(O)c2n1,Potency,PC15,inactive
same,Potency,SC27B,11.2 µM (active)
same,Potency,TAB113,12.6 µM (active)
same,Potency,TAB165,6.31 µM (active)
COC(=O)C(c1ccccc1Cl)N1CCc2sccc2C1 (stereo not drawn),Potency,PC15,inactive
same,Potency,PC49,inactive
CNCCCCOc1ccccc1Cc1ccccc1,Potency,PC49,5.01 µM (active)
same,Potency,TAB109,4.47 µM (active)
O=S(c1cc(Cl)cc(Cl)c1O)c1cc(Cl)cc(Cl)c1O,Potency,PC15,inactive
same,Potency,PC49,0.398 µM (active)
same,Potency,TAB165,0.355 µM (active)
CN1CCN(c2c(F)cc3c(=O)c(C(=O)O)cn4c3c2SCC4)CC1,Potency,PC15,inactive
same,Potency,PC26,inactive
same,Potency,PC49,inactive
same,Potency,SC27B,inactive
same,Potency,TAB113,inactive
CN1CCN(c2cc3c(cc2F)c(=O)c(C(=O)O)cn3-c2ccc(F)cc2)CC1,Potency,PAD,inactive
same,Potency,PC15,inactive
same,Potency,PC26,inactive
same,Potency,PC49,inactive
same,Potency,SC27B,inactive
same,Potency,TAB113,inactive
same,Potency,TAB165,inactive
CCN(CC)CCOC(=O)C1(c2ccccc2)CCCC1,Potency,P94_40,inactive
same,Potency,PAD,inactive
same,Potency,PC26,inactive
same,Potency,SC27B,inactive
same,Potency,TAB109,inactive
same,Potency,TAB113,0.005 µM (active)
same,Potency,TAB165,inactive
Cc1cc(CC(=O)O)c(C)n1-c1ccc(Cl)cc1,Potency,PC15,inactive
same,Potency,TAB109,inactive
same,Potency,TAB165,14.1 µM (active)
CCCCCCCCCCCCOCCOCCOCCOCCOCCOCCOCCOCCOCCO,Potency,PC26,inactive
same,Potency,PC49,inactive
CCN(CC)CCOc1ccccc1C(=O)CCc1ccccc1,Potency,PAD,inactive
same,Potency,PC49,inactive
same,Potency,TAB113,inactive
N/C(=N\N=C\c1ccc(Cl)cc1)N/N=C/c1ccc(Cl)cc1,Potency,PC26,inactive
same,Potency,PC49,inactive
same,Potency,SC27B,12.6 µM (active)
same,Potency,TAB109,6.31 µM (active)
same,Potency,TAB165,3.98 µM (active)
Cc1cc2c(OCC(CNC(C)(C)C)OC(=O)c3ccccc3)cccc2[nH]1 (stereo not drawn),Potency,PAD,inactive
same,Potency,PC15,inactive
same,Potency,PC26,inactive
same,Potency,PC49,inactive
same,Potency,SC27B,inactive
same,Potency,TAB113,inactive
O=C(CCN1CCN2CCCC2C1)N1c2ccccc2Sc2ccc(Cl)cc21 (stereo not drawn),Potency,TAB113,inactive
NCCNc1cccc2ccccc12,Potency,P94_40,inactive
same,Potency,PAD,inactive
same,Potency,PC15,inactive
same,Potency,PC26,inactive
same,Potency,PC49,inactive
same,Potency,TAB109,inactive
same,Potency,TAB165,inactive
CN1CCN(C2=Nc3ccccc3Sc3ccc(Cl)cc32)CC1,Potency,PC15,inactive
same,Potency,PC49,inactive
CN1CCC(OC(c2ccccc2)c2ccccc2)CC1,Potency,PAD,inactive
same,Potency,SC27B,inactive
CN1CCN(CCC(=O)N2c3ccccc3Sc3ccc(C(F)(F)F)cc32)CC1,Potency,P94_40,inactive
same,Potency,SC27B,inactive
same,Potency,TAB113,inactive
OC(C#CCN1CCCC1)(c1ccccc1)c1ccccc1,Potency,PC15,inactive
same,Potency,TAB165,11.2 µM (active)
CN(C)C(=O)Nc1ccc(Cl)c(Cl)c1,Potency,P94_40,inactive
same,Potency,PC49,3.55 µM (active)
same,Potency,TAB109,inactive
same,Potency,TAB113,inactive
same,Potency,TAB165,inactive
COc1cc([C@H]2Oc3cc([C@H]4Oc5cc(O)cc(O)c5C(=O)[C@@H]4O)ccc3O[C@@H]2CO)ccc1O,Potency,PC49,inactive
same,Potency,TAB109,inactive
COc1cc(O)c(C(=O)c2ccccc2)cc1S(=O)(=O)O,Potency,PC49,inactive
same,Potency,SC27B,inactive
CN1CCC[C@@H]1CCO[C@](C)(c1ccccc1)c1ccc(Cl)cc1,Potency,P94_40,inactive
same,Potency,PAD,inactive
same,Potency,PC26,inactive
same,Potency,SC27B,inactive
same,Potency,TAB113,inactive
NC1CCN(c2nc3c(cc2F)c(=O)c(C(=O)O)cn3-c2ccc(F)cc2F)C1 (stereo not drawn),Potency,PAD,inactive
same,Potency,PC15,inactive
same,Potency,PC26,inactive
same,Potency,SC27B,inactive
CO[C@]12C[C@@H](COC(=O)c3cncc(Br)c3)CN(C)[C@@H]1Cc1cn(C)c3cccc2c13,Potency,PC49,inactive
same,Potency,SC27B,inactive
same,Potency,TAB113,inactive
CC(=O)O[C@H]1C[C@@H]2CC[C@@H]3[C@H](CC[C@@]4(C)[C@H]3C[C@H]([N+]3(C)CCCCC3)[C@@H]4OC(C)=O)[C@@]2(C)C[C@@H]1N1CCCCC1,Potency,PAD,inactive
same,Potency,PC15,inactive
same,Potency,PC26,inactive
same,Potency,PC49,inactive
same,Potency,SC27B,inactive
same,Potency,TAB113,inactive
CN1CCN(C2=Nc3cc(F)ccc3Cc3ccccc32)CC1,Potency,PC15,inactive
same,Potency,PC26,inactive
same,Potency,PC49,inactive
same,Potency,TAB109,inactive
same,Potency,TAB113,inactive
CC[N+](C)(CC)CCOC(=O)C(O)(c1ccccc1)C1CCCCC1 (stereo not drawn),Potency,P94_40,inactive
same,Potency,PAD,inactive
same,Potency,PC15,inactive
same,Potency,PC26,inactive
same,Potency,PC49,inactive
same,Potency,SC27B,inactive
same,Potency,TAB109,inactive
same,Potency,TAB113,inactive
same,Potency,TAB165,inactive
CC1CCc2c(N3CCC(O)CC3)c(F)cc3c(=O)c(C(=O)O)cn1c23 (stereo not drawn),Potency,PAD,inactive
same,Potency,PC15,inactive
same,Potency,PC26,inactive
same,Potency,PC49,inactive
CN(Cc1ccc(C(C)(C)C)cc1)Cc1cccc2ccccc12,Potency,PAD,inactive
same,Potency,PC15,inactive
same,Potency,PC26,inactive
same,Potency,PC49,inactive
same,Potency,SC27B,inactive
same,Potency,TAB109,inactive
CN(C)CCN1C(=O)c2ccccc2N(C)c2ccccc21,Potency,PAD,inactive
same,Potency,PC15,inactive
COc1ccc(C(=O)c2ccccc2)c(O)c1,Potency,P94_40,inactive
same,Potency,PC49,inactive
CC(C)[N+](C)(C)CC(O)COc1cccc2ccccc12 (stereo not drawn),Potency,PAD,inactive
same,Potency,PC15,inactive
same,Potency,PC26,inactive
same,Potency,PC49,inactive
same,Potency,SC27B,inactive
same,Potency,TAB113,inactive
COc1ccc(C(Cl)=C(c2ccc(OC)cc2)c2ccc(OC)cc2)cc1,Potency,P94_40,11.2 µM (active)
same,Potency,PC15,inactive
same,Potency,PC26,inactive
same,Potency,TAB109,3.55 µM (active)
same,Potency,TAB165,2.51 µM (active)
